Lamin A splicing = qHTS Assay for Modulators of Lamin A Splicing; hit rate 0.01% among 200,000; HeLa LMNA splicing GFP/RFP minigene ratio, 48 h; Potency, µM (titrated, usually from 46.1 µM), most hits filed as inhibitors; active means well fitted inhibition curve with a large enough effect in the signal ratio, with a control signal flat, not every such curve was filed as active; inconclusive means small, poorly fitted or top-dose-only effect, or effect the other way, or a change in a side signal; the % refers to the signal ratio
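S3 HeLa cells stably expressing lamin A-EGFP splicing minigene plus DsRed2, 600 cells/well, 48 h compound exposure at 37C. Laser-scanning cytometry; analysed as GFP (500-530 nm)/RFP (575-640 nm) total intensity ratio; 0.5% DMSO vehicle.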
G9a block = qHTS Assay for Inhibitors of Histone Lysine Methyltransferase G9a | Histone-lysine N-methyltransferase EHMT2 (Homo sapiens), Q96KQ7 | G9a H3K9 monomethylation, AlphaScreen, 2 h | Potency, µM (doses to about 102 µM), actives largely listed as inhibitors | hit rate 8.8% among 350,000 | AID 504332, 2011; further: nearly all actives have a fitted effect of over 75% in size
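Using a bead-based AlphaScreen, monomethylated H3K9 product from 2 h room-temperature reactions (G9a 20 nM, peptide 500 nM, SAM 20 uM) was detected with 0.5 ug/mL rabbit anti-H3K9me1 antibody.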
Sfp PPTase inh = qHTS Assay for Inhibitors of Bacillus subtilis Sfp phosphopantetheinyl transferase (PPTase); 4'-phosphopantetheinyl transferase ffp (Bacillus subtilis), Q9F4F7; Biochemical Sfp PPTase activity, qHTS; Potency, µM, actives largely listed as inhibitors; hit rate 3.5% among 310,000; AID 1490, 2009;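 further: the enzyme is Sfp with the accession as filed and its product quenches rhodamine fluorescence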
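Fluorescence-quenching assay: 15 nM Sfp-PPTase preincubated 15 min at room temperature with compound, then 5 uM rhodamine-CoA and 12.5 uM BHQ-2-labelled YbbR peptide added. Fluorescence (ex 525/em 598 nm) read at start and after 30 min; difference gives rate.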
JMJD2E inh = qHTS Assay for Inhibitors of Human Jumonji Domain Containing 2E (JMJD2E); JMJD2E catalytic domain, FDH-coupled NADH fluorescence (FDH is formaldehyde dehydrogenase); Lysine-specific demethylase 4E (Homo sapiens), B2RXH2; Potency, µM (doses to about 57.1 µM), actives largely listed as inhibitors; hit rate 1.6% among 230,000; active means well fitted inhibition curve with a large enough effect, not every such curve was filed as active; inconclusive means small, poorly fitted or top-dose-only effect, or another doubt; inactive means no such curve, though single readings can be large or run the other way; further: nearly all actives have a fitted effect of over 50% in size
miR-21 act = qHTS Assay for Modulators of miRNAs and/orActivators of miR-21. HeLa miR-21 FLuc reporter, luciferase, 48 h. Potency, µM (doses to about 38.3 µM), most hits filed as activators. 340,000 tested, under 10 active;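 further: miR-21 action dims this reporter so a rising signal means less miR-21 action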
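Compounds were titrated across several concentrations (up to approximately 40 uM) and incubated 48 hours with HeLa miR-21-FLuc reporter cells (miR-21 target sequence downstream of FLuc, endogenous miR-21). Readout was firefly luciferase luminescence after lytic detection reagent.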
ALDH1A1 block = qHTS Assay for Inhibitors of Aldehyde Dehydrogenase 1 (ALDH1A1); Aldehyde dehydrogenase 1A1 (Homo sapiens), P00352; Purified ALDH1A1, NADH fluorescence, propionaldehyde substrate; Potency, µM (series often up to 75.3 µM), hits mostly inhibitors; hit rate 7.3% among 220,000; active means well fitted inhibition curve with a large enough effect, not every such curve was filed as active; inconclusive means small, poorly fitted or top-dose-only effect, or another doubt; inactive means no such curve, though single readings can be large or run the other way
Target sequence (P00352 whole entry, looked up): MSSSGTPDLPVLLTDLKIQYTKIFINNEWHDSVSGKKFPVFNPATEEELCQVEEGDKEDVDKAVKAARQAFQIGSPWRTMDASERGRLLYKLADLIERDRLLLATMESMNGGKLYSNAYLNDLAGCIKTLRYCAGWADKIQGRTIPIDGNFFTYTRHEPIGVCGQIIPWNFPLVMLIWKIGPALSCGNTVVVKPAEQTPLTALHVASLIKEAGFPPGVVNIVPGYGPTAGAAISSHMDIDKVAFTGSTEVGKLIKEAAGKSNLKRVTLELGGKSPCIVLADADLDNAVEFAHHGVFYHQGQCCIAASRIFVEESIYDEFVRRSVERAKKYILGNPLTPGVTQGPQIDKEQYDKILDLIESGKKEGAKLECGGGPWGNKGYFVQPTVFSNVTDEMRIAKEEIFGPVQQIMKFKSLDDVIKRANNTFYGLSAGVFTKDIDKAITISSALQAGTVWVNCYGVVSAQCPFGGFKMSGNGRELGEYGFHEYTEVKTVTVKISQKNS
Numbers stand for hits; [ ] = remark or other dose. This is a sample that favours compounds with a hit; in the whole collection about 13% have one here. Unless noted, the call rests on the fitted dose curve; in most records, active means well fitted curve in the direction sought with a large enough effect; inconclusive means small, poorly fitted or top-dose-only effect, or another doubt; inactive means no such curve, though single readings can be large; an effect the other way counts as inactive or inconclusive.

Results for CCOc1ccc(/C=C/C(=O)c2cc(Br)ccc(=O)c2O)cc1 ?
Lamin A splicing: inconclusive; G9a block: 7.94µM; Sfp PPTase inh: 20µM; JMJD2E inh: 31.6µM; miR-21 act: inconclusive; ALDH1A1 block: inconclusive

Results for CCC(C)NCCOCCOc1ccc(Cl)c2ccccc12 (stereo not drawn) ?
G9a block: 13µM; Sfp PPTase inh: 20µM; JMJD2E inh: inconclusive; miR-21 act: inconclusive; ALDH1A1 block: inconclusive

Results for O=C1NN(c2ccccc2)C(=O)/C1=C\c1ccc2c(c1)OCO2 ?
G9a block: 50µM; Sfp PPTase inh: inactive; miR-21 act: inactive

What do the screens show for `CCOC(=O)c1cc(-c2cccs2)nn1CCC#N`?
Lamin A splicing: inactive; G9a block: inactive; Sfp PPTase inh: inactive; JMJD2E inh: inactive; miR-21 act: inactive; ALDH1A1 block: 14µM

What do the screens show for `O=C(CN1CCN(c2ncccn2)CC1)N1CCCc2c1c(=O)oc1ccc(O)cc21`?
Lamin A splicing: inactive; G9a block: inactive; Sfp PPTase inh: inactive; JMJD2E inh: inactive; miR-21 act: inactive; ALDH1A1 block: 0.79µM

How did CCCN1C=CC(=C2C(=O)c3ccccc3C2=O)C=C1 do in these assays?
Lamin A splicing: inactive; G9a block: inactive; Sfp PPTase inh: inactive; JMJD2E inh: inactive; miR-21 act: inconclusive; ALDH1A1 block: 14.1µM

How did CCN(C(=O)CSc1nc2cc(Cl)ccc2c(=O)n1Cc1ccco1)C1CCS(=O)(=O)C1 (stereo not drawn) do in these assays?
G9a block: inactive; Sfp PPTase inh: inactive; JMJD2E inh: inactive; miR-21 act: inactive; ALDH1A1 block: 18µM

Results for O=c1[nH]c2ccccc2n1CCCOc1ccccc1 ?
Lamin A splicing: inactive; G9a block: inactive; Sfp PPTase inh: inactive; JMJD2E inh: inactive; miR-21 act: inactive; ALDH1A1 block: inactive

How did COc1cccc(NC(=O)CSc2nc3ccc(NC(=O)c4cccs4)cc3s2)c1 do in these assays?
Lamin A splicing: inconclusive; G9a block: inactive; miR-21 act: inactive

What do the screens show for `O=C(/C=C/c1ccc2c(c1)OCO2)c1cccs1`?
Sfp PPTase inh: 71µM; JMJD2E inh: 22µM; ALDH1A1 block: inconclusive

How did CCN(CC)S(=O)(=O)c1ccc(N2CCCC2)c(NC(=O)CC(C)(C)C)c1 do in these assays?
Sfp PPTase inh: inactive; JMJD2E inh: inactive; miR-21 act: inactive

What do the screens show for `CCOC(=O)C1=CC[C@H]2c3c(c4ccccc4n3C)C(=O)C1N2C`?
G9a block: inactive[0.501 µM]

How did Cc1ccc2[nH]c(=O)c3cc(C(=O)NCCc4ccc(Cl)cc4)sc3c2c1 do in these assays?
G9a block: inactive; miR-21 act: inactive

Results for CCOc1ccc(S(=O)(=O)Nc2cc(Sc3ncn[nH]3)c3oc(=O)sc3c2)cc1 ?
Lamin A splicing: inactive; G9a block: 32µM; Sfp PPTase inh: 7.9µM; JMJD2E inh: inconclusive; miR-21 act: inactive; ALDH1A1 block: inactive

What do the screens show for `CCCCn1c(SCC(=O)N2CCCCC2)nc2cc(S(N)(=O)=O)ccc21`?
Lamin A splicing: inactive; G9a block: inactive; Sfp PPTase inh: inactive; JMJD2E inh: inactive; miR-21 act: inactive; ALDH1A1 block: inconclusive

How did CC1=C(C(=O)Nc2ccc(F)cc2)C(c2ccc(C)o2)C2=C(CC(C)(C)CC2=O)N1 (stereo not drawn) do in these assays?
Lamin A splicing: inactive; G9a block: 50.1µM; Sfp PPTase inh: inactive; JMJD2E inh: inconclusive; miR-21 act: inactive; ALDH1A1 block: inactive

Results for COc1ccc(NC(=O)CSCC(=O)N(C)Cc2ccc3c(c2)OCCO3)cc1 ?
G9a block: inactive

Results for COc1ccccc1N=Nc1nc(-c2ccccc2)c(-c2ccccc2)[nH]1 ?
Lamin A splicing: inconclusive; G9a block: inconclusive; Sfp PPTase inh: inactive; JMJD2E inh: inactive; miR-21 act: inactive; ALDH1A1 block: 22.4µM

How did CC/C(=N/Nc1ccc(Cl)cc1)c1cnnc(SC)n1 do in these assays?
Lamin A splicing: inactive; G9a block: 5.62µM; Sfp PPTase inh: inactive; JMJD2E inh: inactive; miR-21 act: inactive; ALDH1A1 block: 10µM

High-throughput results: PubChem BioAssay, National Center for Advancing Translational Sciences (NCATS)
